# Experimental data reported in PubChem BioAssay AID2508 (National Center for Advancing Translational Sciences (NCATS), 2010).
# Inconclusive results are not listed. Active and inactive are the calls of the source. Calls come from the whole dose curve; as a rule, active = well fitted inhibition curve with a large enough effect; inconclusive = small, poorly fitted or top-dose-only effect, or effect the other way; inactive = no such curve, though single readings can be large or run the other way.
# Experiment: Confirmatory Assay for General miRNAs Modulators and/or Inhibitors/Activators of miR-21
# Conditions: HeLa miR-21 FLuc reporter, luminescence, 48 h; series mostly up to 38.3 µM
# Text: MLSCN Grant: 1 R21 NS059478-01 Assay Provider: Qihong Huang, The Wistar Institute NCGC Assay Overview: MicroRNAs (miRNAs) are endogenously encoded small (~20-25 nucleotides), nonprotein-coding RNAs that are involved in post-transcriptional repression of target messenger RNAs (mRNAs) (Le and Hannon, 2004). Estimated to be involved in the regulation of 30% of all protein-coding mRNAs (Filipowicz et al., 2008), miRNAs play a significant role in many biological processes including cellular differentiation and tissue development (Ghildiyal and Zamore, 2009).
# NCGC Assay Protocol Summary: Reagents: HeLa cells stably expressing firefly luciferase (FLuc) under the control of a CMV promoter (upstream) and a miR-21 binding sequence directly downstream of the gene. These cells endogenously express miR-21. Control compounds used were compound C3 (provided by collaborator), N6-phenyladenosine (MP Biomedicals, 0215379625), and DMSO. Assay Summary: 6uL of HeLa miR-21-FLuc cells in assay buffer (DMEM, Invitrogen #21063-029; 10% FBS, HyClone #SH30071.03) were dispensed at 2000cells/well (3.3 x 10^5 cells/mL) into Greiner solid-white TC-treated 1536-well plates using a Multidrop Combi (Thermo Fisher Scientific). Plates were incubated for one hour at 37 degree Celsius, 95% humidity, 5% CO2. These assay plates were then treated with 23nL of compound or DMSO using a Kalypsys pin tool, which allows for delivery of a 24-point titration of each compound to the assay plate, with a final compound concentration ranging from approximately 40uM to 5pM. Assay plates were then incubated for 48 hours. After incubation, plates were allowed to come to RT for one hour prior to delivery of 3uL of 3X luciferase detection reagent. After a 15 minute incubation to allow for cell lysis, luciferase activity was measured using a ViewLux CCD imager (PerkinElmer), with an average exposure time of 2-12 seconds. Keywords: NIH Roadmap, MLPCN, MLSMR, qHTS, miR-21, microRNA, firefly luciferase, FLuc.
row,Compound,Potency
1,Cc1cccc(-n2nnc(-c3nc(-c4cccs4)no3)c2N)c1,0.634 µM (active)
2,O=C(COc1ccccc1F)Nc1ccc(-c2nc3ccccc3s2)cc1,1.26 µM (active)
3,Clc1ccc(-n2ncc3c(NCc4ccccn4)ncnc32)cc1,4.49 µM (active)
4,O=C(CSc1nnc(-c2ccccn2)o1)Nc1cccc(Cl)c1,2.52 µM (active)
5,Cc1c(-c2nsc(NC(=O)c3cccs3)n2)nnn1-c1ccc(Cl)cc1,14.2 µM (active)
6,COc1cccc(NC(=O)CSc2nnc(-c3cccs3)o2)c1,6.34 µM (active)
7,COc1ccc(CNc2nc(-c3ccco3)nn2C(=O)CC(C)C)cc1,11.3 µM (active)
8,N#Cc1cc2cc3c(cc2nc1SCC(=O)N1CCOCC1)OCO3,1.13 µM (active)
9,CC(=O)c1cnc2nc(SCc3ccccc3)nn2c1C,6.34 µM (active)
10,COc1ccc(-n2nnc(-c3nc(-c4cccs4)no3)c2N)cc1OC,inactive
11,Cc1cc(C)c2c(N)c(C(=O)Nc3ccccc3F)sc2n1,1.42 µM (active)
12,O=C(CSc1nnc(-c2ccc(Cl)cc2)o1)Nc1ccc(F)cc1,1.79 µM (active)
13,CS(=O)(=O)n1nc(-c2ccc(Cl)cc2)nc1SCc1ccccc1,5.04 µM (active)
14,COc1ccc(-c2csc(NC(=O)COC(=O)c3ccc(Br)o3)n2)cc1,2.83 µM (active)
15,CCc1ccc(-n2nnc(-c3nc(-c4cccs4)no3)c2N)cc1,3.18 µM (active)
16,CC1=C(c2ccc(C)c(C)c2)S(=O)(=O)N=C1N1CCC(C(=O)NCCc2ccc(Cl)cc2)CC1,inactive

row,Compound,Potency
1,COc1ccc(NC(=O)CSc2nnc(-c3cccs3)o2)cc1,10 µM (active)
2,CCc1ccc2oc(C(=O)Nc3nonc3CC)c(C)c2c1,7.11 µM (active)
3,Cc1ccccc1Nc1nc(N)nc(CN(C)c2ccccc2)n1,11.3 µM (active)
4,CCc1cccc(-n2nnc(-c3nsc(NC(=O)c4cccs4)n3)c2C)c1,10 µM (active)
5,COc1ccc(OCC(=O)Nc2ccc(-c3nc4cc(Cl)ccc4o3)cc2)cc1,0.503 µM (active)
6,CC(C)C(=O)Nc1nc2c(s1)CC(C(C)(C)C)CC2 (configuration not stated),2.83 µM (active)
7,COc1ccc(OCC(=O)Nc2cc(-c3nc4ccccc4s3)ccc2C)cc1,4 µM (active)
8,CC(C)(C)C1CCc2nc(NC(=O)Cc3cn4ccsc4n3)sc2C1 (configuration not stated),11.3 µM (active)
9,Nc1c(C(=O)Nc2ccccc2Br)sc2nc(-c3cccs3)ccc12,inactive
10,CCC(=O)n1nc(-c2cccnc2)nc1NCc1ccc(F)cc1,inactive
11,O=C(CSc1nnc(-c2ccncc2)o1)Nc1nncs1,inactive
12,CN(C(=O)CSc1nnc(-c2ccccc2F)o1)C1CCCCC1,14.2 µM (active)
13,CCc1nonc1NC(=O)c1oc2ccccc2c1C,7.98 µM (active)
14,CC(=O)Nc1nc2c(C)cc(NC(=O)C3CCCCC3)cc2s1,1.79 µM (active)
15,COc1ccc(C(=O)Nc2nnc(C(C)C)s2)cc1OC,17.9 µM (active)
16,COc1ccc(CNc2n[nH]c(-c3ccco3)n2)cc1OC,inactive
